Source: PubChem BioAssay
This is one part of the list. Activity calls are given as the source filed them.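 The calls were made as follows, unless noted: active = mean inhibition above about 50% in the one-dose retest (limit read from the data); inactive = the rest.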

Tests used:
[1] = PPC-1 cell viability loss – ATP content luminescence, cytotoxicity control for TRAIL apoptosis potentiator project, confirmation (AID 1447;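 active = reconfirmed compounds whose average cytotoxicity reaches 50% or more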;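 also: 0% = DMSO-treated cells and 100% = wells holding medium but no cells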); settings: PPC-1 viability, ATPlite luminescence, overnight; at 5 µM; stronger effect = higher value
[2] = target: Sentrin-specific protease 8 (Homo sapiens) (UniProt Q96LD8); assay: human SENP8 peptidase blockers, hit retest – biochemical, luminescence, single concentration, confirmation (AID 488912;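 active = mean inhibition across replicates above about 50%, limit read from the data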); settings: Recombinant SENP8, Z-RLRGG-aminoluciferin luminescence, 60 min; at 12.5 µM; stronger effect = higher value
Chain of Sentrin-specific protease 8 (Homo sapiens) (Q96LD8 whole entry, looked up, the tested form may be a part): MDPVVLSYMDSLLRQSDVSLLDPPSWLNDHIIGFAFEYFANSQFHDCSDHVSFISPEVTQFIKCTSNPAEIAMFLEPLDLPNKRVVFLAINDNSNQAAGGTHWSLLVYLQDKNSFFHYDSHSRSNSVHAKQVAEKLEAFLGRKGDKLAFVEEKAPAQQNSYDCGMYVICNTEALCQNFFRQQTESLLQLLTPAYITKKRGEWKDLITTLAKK

[3] = target: Sentrin-specific protease 6 (Homo sapiens) (UniProt Q9GZR1); assay: inhibition of human SENP6 catalytic domain – biochemical, luminescence, single concentration, confirmation (AID 488915); settings: recombinant SENP6, Z-RLRGG-aminoluciferin luminescence; at 12.5 µM; stronger effect = higher value
Chain of Sentrin-specific protease 6 (Homo sapiens) (Q9GZR1 628-1112 limits assumed): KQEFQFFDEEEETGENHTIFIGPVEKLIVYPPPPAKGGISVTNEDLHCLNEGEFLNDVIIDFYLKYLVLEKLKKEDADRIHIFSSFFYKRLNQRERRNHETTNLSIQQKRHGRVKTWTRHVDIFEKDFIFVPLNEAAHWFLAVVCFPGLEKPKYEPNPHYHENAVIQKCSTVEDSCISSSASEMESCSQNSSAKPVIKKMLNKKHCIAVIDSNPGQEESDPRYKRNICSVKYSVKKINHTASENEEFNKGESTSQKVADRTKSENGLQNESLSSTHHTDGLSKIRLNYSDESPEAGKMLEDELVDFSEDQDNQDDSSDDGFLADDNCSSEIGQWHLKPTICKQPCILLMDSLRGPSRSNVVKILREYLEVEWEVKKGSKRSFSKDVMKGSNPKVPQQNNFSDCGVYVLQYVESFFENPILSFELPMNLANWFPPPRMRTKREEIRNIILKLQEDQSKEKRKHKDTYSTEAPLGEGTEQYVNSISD

[4] = target: Sentrin-specific protease 7 (Homo sapiens) (UniProt Q9BQF6); assay: human SENP7 peptidase blockers, hit retest – biochemical, luminescence, single concentration, confirmation (AID 488917); settings: recombinant SENP7, Z-RLRGG-aminoluciferin luminescence, 40 min; at 12.5 µM; stronger effect = higher value
Chain of Sentrin-specific protease 7 (Homo sapiens) (Q9BQF6 706-1050 limits assumed): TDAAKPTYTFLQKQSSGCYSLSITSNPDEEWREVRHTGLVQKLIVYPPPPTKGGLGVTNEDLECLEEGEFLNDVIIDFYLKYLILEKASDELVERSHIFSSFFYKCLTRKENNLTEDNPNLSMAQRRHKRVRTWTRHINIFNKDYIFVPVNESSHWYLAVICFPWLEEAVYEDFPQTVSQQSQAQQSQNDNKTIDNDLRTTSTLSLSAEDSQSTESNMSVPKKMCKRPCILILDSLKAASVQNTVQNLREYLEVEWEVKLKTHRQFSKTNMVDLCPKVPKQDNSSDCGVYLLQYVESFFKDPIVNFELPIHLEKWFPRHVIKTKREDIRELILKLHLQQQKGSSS

Caspase-3 (Homo sapiens) = Caspase-3 (Homo sapiens) (UniProt P42574); assay: human caspase-3 activity blockade, out-of-family – biochemical, single concentration, selectivity assay for SENP inhibitor project, confirmation (AID 488918;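 active = mean inhibition above about 50%, limit read from the data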;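 also: plate controls were enzyme with DMSO for no effect and wells without caspase-3 for full effect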); settings: purified caspase-3, Z-DEVD-aminoluciferin luminescence, 60 min; at 12.5 µM; stronger effect = higher value
Chain of Caspase-3 (Homo sapiens) (P42574 28-227 limits assumed): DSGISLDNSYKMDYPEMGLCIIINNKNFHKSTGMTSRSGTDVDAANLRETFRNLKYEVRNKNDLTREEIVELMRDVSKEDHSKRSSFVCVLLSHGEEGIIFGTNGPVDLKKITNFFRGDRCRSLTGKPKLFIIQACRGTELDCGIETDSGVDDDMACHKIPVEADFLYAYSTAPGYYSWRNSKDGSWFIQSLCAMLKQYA

[5] = Ultra-Glo luciferase signal interference – biochemical, single concentration, SENP8 reaction pre-completed, artefact control for SENP inhibitor project, confirmation (AID 488919;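 active = mean inhibition above about 50% when retested at one dose, limit read from the data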;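 also: plate controls were DMSO wells with completed reaction for no effect and substrate without enzyme for full effect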); settings: Pre-incubated SENP8/Z-RLRGG-aminoluciferin, luciferase luminescence interference; at 12.5 µM; stronger effect = higher value
[6] = target: Tumor necrosis factor receptor superfamily member 10B (Homo sapiens) (UniProt O14763); assay: viability loss of caspase-8 NB7 cells with TRAIL – with/without TRAIL, luminescence panel, confirmation (AID 651596; in the data active = activity above about 50%); settings: NB7 neuroblastoma + caspase-8, TRAIL sensitization, NB7 Caspase-8, with TRAIL, mean of runs, at 10 µM, stronger effect = higher value
Chain of Tumor necrosis factor receptor superfamily member 10B (Homo sapiens) (O14763 whole entry, looked up): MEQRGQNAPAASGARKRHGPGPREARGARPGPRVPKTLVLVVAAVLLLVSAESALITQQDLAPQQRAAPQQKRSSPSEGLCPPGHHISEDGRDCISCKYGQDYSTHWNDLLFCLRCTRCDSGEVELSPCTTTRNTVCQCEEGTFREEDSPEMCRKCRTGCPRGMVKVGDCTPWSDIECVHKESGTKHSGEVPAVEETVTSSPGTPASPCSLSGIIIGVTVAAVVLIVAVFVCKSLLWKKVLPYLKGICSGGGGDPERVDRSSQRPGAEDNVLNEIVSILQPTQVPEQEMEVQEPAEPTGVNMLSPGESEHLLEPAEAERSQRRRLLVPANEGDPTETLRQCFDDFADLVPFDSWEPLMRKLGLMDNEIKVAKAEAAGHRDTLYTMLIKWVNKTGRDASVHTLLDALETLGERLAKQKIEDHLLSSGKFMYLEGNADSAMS

[7] = as above; settings: NB7 neuroblastoma + caspase-8, without TRAIL, NB7 Caspase-8, without TRAIL, mean of runs, at 10 µM
[8] = lowers stimulated NF-kB luciferase signal in Jurkat – cell-based, luminescence, single concentration, T-cell NF-kB inhibitor project, confirmation (AID 435020;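 active = inhibition reaching about 45% at 4 µM in either replicate, limit read from the data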;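 also: plate controls were PMA/ionomycin stimulated DMSO wells for no effect and unstimulated DMSO wells for full effect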); settings: PMA/ionomycin-induced, 16 h, at 4 µM, stronger effect = higher value
[9] = target: Protein Mdm4 (Homo sapiens) + E3 ubiquitin-protein ligase Mdm2 (Homo sapiens) (UniProt O15151+Q00987); assay: human Mdm2/MdmX binding disruption – cell-based, luminescence, single concentration, set 2, confirmation (AID 504601;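 active = mean inhibition of the luminescence signal across two replicates at or above 26 percent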); settings: SaOS-2 split-luciferase Mdm2/MdmX complementation, at 8 µM, stronger effect = higher value
Chain of Protein Mdm4 (Homo sapiens) + E3 ubiquitin-protein ligase Mdm2 (Homo sapiens) (O15151 whole entry, looked up): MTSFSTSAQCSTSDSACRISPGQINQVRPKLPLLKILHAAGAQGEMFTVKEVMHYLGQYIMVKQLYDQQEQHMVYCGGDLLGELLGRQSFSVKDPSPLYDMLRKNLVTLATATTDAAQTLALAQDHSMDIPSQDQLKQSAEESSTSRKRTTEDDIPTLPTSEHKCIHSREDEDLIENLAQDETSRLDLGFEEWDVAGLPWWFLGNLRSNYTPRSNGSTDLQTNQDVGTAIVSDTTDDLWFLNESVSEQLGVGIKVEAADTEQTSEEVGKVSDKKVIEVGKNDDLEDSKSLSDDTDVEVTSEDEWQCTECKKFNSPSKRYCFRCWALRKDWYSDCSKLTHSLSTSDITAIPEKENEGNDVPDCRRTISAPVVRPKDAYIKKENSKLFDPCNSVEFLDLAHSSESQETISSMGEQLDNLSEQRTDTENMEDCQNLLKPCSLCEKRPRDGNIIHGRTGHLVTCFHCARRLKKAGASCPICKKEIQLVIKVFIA
Chain of Protein Mdm4 (Homo sapiens) + E3 ubiquitin-protein ligase Mdm2 (Homo sapiens) (Q00987 whole entry, looked up): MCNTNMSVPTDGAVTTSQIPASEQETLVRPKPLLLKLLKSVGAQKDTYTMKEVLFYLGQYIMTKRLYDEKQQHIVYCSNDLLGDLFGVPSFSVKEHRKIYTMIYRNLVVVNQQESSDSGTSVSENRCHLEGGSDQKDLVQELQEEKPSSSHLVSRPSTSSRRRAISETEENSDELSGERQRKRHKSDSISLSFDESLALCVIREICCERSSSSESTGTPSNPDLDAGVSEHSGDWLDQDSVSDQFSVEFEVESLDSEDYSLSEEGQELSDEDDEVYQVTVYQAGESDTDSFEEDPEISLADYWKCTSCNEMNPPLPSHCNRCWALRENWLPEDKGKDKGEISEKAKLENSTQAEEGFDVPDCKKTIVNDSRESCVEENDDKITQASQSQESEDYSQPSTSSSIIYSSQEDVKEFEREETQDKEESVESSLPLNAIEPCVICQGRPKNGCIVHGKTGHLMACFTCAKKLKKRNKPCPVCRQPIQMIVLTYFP

[10] = inhibition of PEG-3 promoter luciferase signal – cell-based, HeLa, luciferase reporter, single concentration, confirmation (AID 602417;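 active = at 20 µM dose, 40% or more inhibition averaged across four replicates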); settings: HeLa PEG-Prom luciferase reporter, luminescence, overnight; at 20 µM; stronger effect = higher value
[11] = NF-kB reporter suppression in CF airway cells – cell-based, GFP fluorescence, single concentration, confirmation (AID 602472; in the data active = inhibition above about 40%;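 also: stimulus PAF is a Pseudomonas aeruginosa filtrate and not platelet activating factor; plate controls were DMSO wells with stimulus for no effect and unstimulated DMSO wells for full effect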); settings: KKLEB CF airway cells, PAF-induced NF-kB-GFP fluorescence, overnight; at 5 µM; stronger effect = higher value
[12] = HIF-2a driven luciferase blockers, single dose – luminescence, 786-0 RCC cells, confirmation (AID 651580;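 active = mean inhibition across four replicates of at least 40 percent at the single tested concentration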); settings: HIF-2a luciferase reporter luminescence, overnight, at 18.8 µM, stronger effect = higher value
[13] = HIF-1a luciferase reporter signal reduction – MiaPaCa-2 cells, single concentration, counter-screen for HIF-2a inhibitor project, confirmation (AID 651589;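 active = mean inhibition of the reporter signal across four replicates at the single tested dose of 50% or more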); settings: MiaPaCa-2 HIF-1a luciferase reporter, desferoxamine, overnight; at 18.8 µM; stronger effect = higher value
PEG-3 [14] = target: PEG-3 (UniProt Q6IN02); assay: inhibition of PEG-3 promoter-driven reporter – cell-based, HeLa, luciferase, CREF/GAPDH counter-screen panel, dose response (AID 624167); settings: CREF/GAPDH counter-screens; HeLa PEG-Prom luciferase reporter, overnight, run 1, dose range 1, at 100 µM (top of the series) unless noted
Chain of PEG-3 (Q6IN02 whole entry, looked up): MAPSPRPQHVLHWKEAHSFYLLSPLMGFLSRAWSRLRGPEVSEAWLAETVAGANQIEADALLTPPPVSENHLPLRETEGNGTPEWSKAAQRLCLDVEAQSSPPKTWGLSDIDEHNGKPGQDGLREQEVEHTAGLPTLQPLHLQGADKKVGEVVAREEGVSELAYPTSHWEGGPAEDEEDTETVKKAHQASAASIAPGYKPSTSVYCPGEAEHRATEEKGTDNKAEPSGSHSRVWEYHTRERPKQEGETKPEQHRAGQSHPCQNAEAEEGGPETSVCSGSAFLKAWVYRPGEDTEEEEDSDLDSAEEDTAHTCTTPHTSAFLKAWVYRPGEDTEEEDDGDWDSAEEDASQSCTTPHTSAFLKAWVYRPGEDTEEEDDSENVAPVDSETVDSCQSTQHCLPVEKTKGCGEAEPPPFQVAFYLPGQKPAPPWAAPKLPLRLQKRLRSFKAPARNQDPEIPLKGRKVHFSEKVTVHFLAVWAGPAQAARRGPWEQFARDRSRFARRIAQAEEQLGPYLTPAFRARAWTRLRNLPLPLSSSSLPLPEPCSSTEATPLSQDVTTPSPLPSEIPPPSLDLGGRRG

PEG-3 [15] = target: PEG-3 (UniProt Q6IN02); assay: as above; settings: CREF/GAPDH counter-screens; HeLa PEG-Prom luciferase reporter, overnight, run 2, dose range 1, at 100 µM (top of the series) unless noted
Rat fibroblasts (CREF) [16] = assay: as above; settings: CREF/GAPDH counter-screens; run 1, dose range 1, at 100 µM (top of the series)
Rat fibroblasts (CREF) [17] = assay: as above; settings: CREF/GAPDH counter-screens; run 2, dose range 1, at 100 µM (top of the series)

In the case of `COc1ccc(-c2cn3ccc(C)cc3n2)cc1`, the cytotoxicity [1] is reported as 89.4% (active), the inhibition [2] is reported as -5.4% (inactive) and the inhibition [3] is reported as 88.1% (active). The inhibition [4] was 99.5% (active), the inhibition (Caspase-3 (Homo sapiens)) was 95.2% (active) and the inhibition [5] was 91.2% (active). It also gave an activity [6] of 82.7% and an activity [7] of 81.1%.
With `COc1cc(SC)ccc1C(=O)Nc1cc(C)ccn1` the cytotoxicity [1] was 53.4% (active), the inhibition [2] was 39.8% (inactive) and the inhibition [3] was 40.9% (inactive). The inhibition [4] was 78.8% (active), the inhibition (Caspase-3 (Homo sapiens)) was 43.8% (inactive) and the inhibition [5] was 51% (active).
With `O=C(NC(Nc1nc2ccc([N+](=O)[O-])cc2s1)(C(F)(F)F)C(F)(F)F)c1ccccc1` the inhibition [8] was 80.7% (active).
In the case of `COc1cccc(/C=C/c2ccc3ccccc3n2)c1OC(C)=O`, the cytotoxicity [1] is reported as 74.4% (active), the activity [6] is reported as 67.2% and the activity [7] is reported as 60.8%.
In the case of `Cc1ccc(-c2nc3ccccc3[nH]2)cc1N`, the cytotoxicity [1] is reported as 49.3% (inactive), the inhibition [2] is reported as 91.6% (active) and the inhibition [3] is reported as 92% (active). The inhibition [4] was 102% (active), the inhibition (Caspase-3 (Homo sapiens)) was 96.7% (active) and the inhibition [5] was 92.3% (active).
In the case of `Clc1ccc(-c2cc(-c3ccccn3)on2)c(Cl)c1`, the cytotoxicity [1] is reported as 89.7% (active), the inhibition [2] is reported as 94.7% (active) and the inhibition [3] is reported as 95.8% (active). For the same compound, the inhibition [4] was 102% (active), the inhibition (Caspase-3 (Homo sapiens)) was 94.9% (active) and the inhibition [5] was 32.9% (inactive).
In the case of `Cc1ccc(NC(=O)c2csc3c2CCCC3)cc1`, the inhibition [8] is reported as -157% (inactive).
For `Cc1ccc(S(=O)(=O)C2(S(=O)(=O)c3ccc(C)cc3)CCCC2)cc1`, the inhibition [8] was 24.9% (inactive).
With `COc1ccc(-c2nc(-c3ccccc3)no2)c(OC)c1` the cytotoxicity [1] was 69.6% (active), the inhibition [2] was 97.4% (active) and the inhibition [3] was 100% (active). The inhibition [4] was 103% (active), the inhibition (Caspase-3 (Homo sapiens)) was 98.1% (active) and the inhibition [5] was 98.1% (active). It also gave an activity [6] of 82.3% and an activity [7] of 80.7%.
For `O=C(/C=C/c1ccc(Cl)c([N+](=O)[O-])c1)c1ccc(O)cc1`, the cytotoxicity [1] was 4.1% (inactive), the inhibition [9] was 103% (active) and the inhibition [10] was 98.9% (active). The inhibition [11] was -37.9% (inactive), the inhibition [12] was 20.2% (inactive) and the inhibition [13] was 105% (active). It also gave an inhibition (PEG-3 [14]) of 102%, an inhibition (PEG-3 [15]) of 99.1% and an inhibition (Rat fibroblasts (CREF) [16]) of 99.1%. It also gave an inhibition (Rat fibroblasts (CREF) [17]) of 98.7%.
